Mtb RmlCD inh: M. tuberculosis RmlC/RmlD coupled enzyme inhibitors, primary screen, biochemical, compound mixtures, 384-well, from 1536-well plates; inhibition, % at 3.6 µM; 160,000 tested, 0.03% active; dTDP-4-dehydrorhamnose reductase (Mycobacterium tuberculosis (strain ATCC 25618 / H37Rv)) …; RmlC+RmlD coupled enzyme assay, percent inhibition; primary screen in compound mixtures; in the data active = inhibition mostly above about 34%, no sharp cut-off
Target sequence (P9WH09 whole entry, looked up): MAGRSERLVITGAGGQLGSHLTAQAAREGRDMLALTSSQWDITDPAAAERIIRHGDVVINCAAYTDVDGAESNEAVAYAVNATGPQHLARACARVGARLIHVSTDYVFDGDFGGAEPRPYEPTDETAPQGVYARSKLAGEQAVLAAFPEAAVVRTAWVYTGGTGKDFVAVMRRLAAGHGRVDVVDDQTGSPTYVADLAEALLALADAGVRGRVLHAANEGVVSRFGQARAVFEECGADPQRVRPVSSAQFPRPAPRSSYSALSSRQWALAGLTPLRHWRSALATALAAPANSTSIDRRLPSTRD
Target sequence (P9WH11 whole entry, looked up): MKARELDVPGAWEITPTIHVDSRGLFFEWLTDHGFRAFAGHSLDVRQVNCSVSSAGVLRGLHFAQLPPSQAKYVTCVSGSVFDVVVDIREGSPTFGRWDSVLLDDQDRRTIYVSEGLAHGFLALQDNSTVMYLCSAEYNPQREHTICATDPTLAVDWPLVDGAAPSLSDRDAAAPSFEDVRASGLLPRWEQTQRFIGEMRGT
DUSP3 inh: VHR1 phosphatase inhibitors, primary screen, biochemical, absorbance, uHTS; Dual specificity protein phosphatase 3 (Homo sapiens), P51452; recombinant VHR phosphatase, pNPP absorbance; inhibition, % at 13.3 µM; 290,000 tested, 0.52% active; in the data active = inhibition above about 50%
* hit, by the source's call; / = not tested or not shown. Shown are actives, neighbours in structure and some others; about 0.54% of the full set was active somewhere.

SMILES | Mtb RmlCD inh | DUSP3 inh
CCc1ccc(CNC(=O)Cc2ccc(NC(=O)C3=C(C)OCCS3)cc2)cc1 | / | 51.3*
COC(=O)c1ccc(-c2cc(C(=O)O)c3cc4c(cc3n2)OCCO4)cc1 | 6.4 | 51.7*
CC(=O)c1ccc(OCc2cc(C(=O)N(C)Cc3ncc(C)[nH]3)no2)cc1 | / | 22.6
O=C(CNc1cccc(S(=O)(=O)N2CCOCC2)c1)Nc1ccccc1F | / | 18.8
O=C(NCCc1cccc(Cl)c1)c1ccc(OC2CCN(Cc3ccccn3)CC2)cc1 | / | -9.2
Cc1ccc(OCC(=O)Nc2ccccc2N2CCOCC2)c(C)c1 | 4.0 | 51.5*
O=C(O)CN1C(=O)/C(=C\c2cc(Br)ccc2OCc2ccc(F)cc2)SC1=S | / | -2.4
CCOc1ccccc1CNC(=O)C1Cc2cc(S(=O)(=O)N3CCCCC3)ccc2N1C(C)=O (stereo not drawn) | / | 18.2
COc1ccc(/C=C/C(=O)NCCN=C2NS(=O)(=O)c3ccccc32)cc1 | -10.3 | 28.6
COc1ccc(/C=N/NC(=O)CC(=O)NCc2cccnc2)cc1 | -8.2 | 14.4
COc1ccccc1CNC(=O)C1Cc2cc(S(=O)(=O)N3CCCC3)ccc2N1C(C)=O (stereo not drawn) | / | 7.8
CC(=O)N1c2ccc(S(=O)(=O)N3CCCC3)cc2CC1C(=O)NCc1ccccc1F (stereo not drawn) | / | 56.3*
O=C(NCc1cccc(Cl)c1)c1ccc2nc[nH]c2c1 | -6.9 | 55.6*
CN(C(=O)c1ccc(F)cc1)c1ccccc1C(=O)NCc1ccccc1 | / | 10.5
Cc1cccnc1NC(=O)c1nn(C)c2c1CS(=O)(=O)c1ccccc1-2 | / | 28.0
O=C(c1ccccc1)N1CCC(c2nc3c(nnn3Cc3ccco3)c(=O)[nH]2)CC1 | 0.2 | 50.0*
CCN(CC)CCCNC(=O)c1oc2ccc3c(c2c1C)C(O)CC(C)(C)O3 (stereo not drawn) | / | 82.7
CCC(NC(=O)Nc1ccc(O)cc1)(C(F)(F)F)C(F)(F)F | -10.2 | 29.4
C/C(CC(=O)NCc1ccco1)=N\NC(=O)c1ccc(Cl)cc1Cl | / | 52.0*
COc1ccc(C(C(=O)NCC2CCCO2)N(Cc2ccccc2)C(=O)CNC(=O)c2ccco2)cc1OC (stereo not drawn) | / | 11.8
CCN1CCCC1CNC(=O)c1cn(C)c2ccc(S(=O)(=O)N3CCCCCC3)cc2c1=O (stereo not drawn) | / | 50.8*
CN(Cc1ccccc1)C1(CNC(=O)CCC(F)(F)F)Cc2ccccc2C1 | / | 13.9
O=C(NCc1ccc2c(c1)OCO2)c1cccc(C(=O)NCc2ccc3c(c2)OCO3)c1 | 10.9 | 5.0
CN(Cc1ccccc1)C(=O)COC(=O)CCNC(=O)c1ccccc1Cl | -27.3 | 24.3
CSCC[C@H](NC(=O)c1ccc(Br)o1)c1nnc2ccccn12 | / | 6.8
SMILES | Mtb RmlCD inh | DUSP3 inh
CCC1CCCCN1CCCNC(=O)c1cn(CC)c2ccc(S(=O)(=O)N(C)C3CCCCC3)cc2c1=O (stereo not drawn) | / | 51.2*
Cc1cc(C)c(OCCNCc2ccccc2)c(C)c1 | / | 17.9
Cc1ccc(-n2nnc3c(=O)n(Cc4cccc(C)c4)cnc32)cc1 | 11.2 | -13.1
Cc1ccc(CNC(=O)C2CCC(CNS(=O)(=O)c3cccs3)CC2)cc1 (stereo not drawn) | / | 15.3
Cc1cc(C)c2c(N)c(C(=O)N/N=C/c3cccs3)sc2n1 | 54.9* | -1.3
CCOc1ccc2nc(NC(=O)c3ccccn3)sc2c1 | -12.2 | 22.6
O=C(N/C(=C\c1ccc(Br)cc1)C(=O)N1CCOCC1)c1ccc([N+](=O)[O-])cc1 | / | -9.5
Cc1ccc(Cl)cc1N1CCN(C(=O)CN(C2CCCCC2)S(C)(=O)=O)CC1 | / | 22.2
O=C(NC1CCCC1)C(c1ccncc1)N(C(=O)Cc1cccs1)c1ccc(F)cc1 (stereo not drawn) | / | 14.4
Oc1ccc(-c2csc(Nc3ncccn3)n2)cc1 | -0.2 | -4.4
COc1cc(CN2CCN(c3ccc(C)cc3)CC2)cc([N+](=O)[O-])c1O | / | 20.0
Cc1[nH]c2ccc(C(=O)NCCCN3CCCCC3)cc2c1C | / | 56.7*
CC(C)c1ccc(NC(=O)CCNC(=O)N2CC(=O)Nc3ccccc32)cc1 | / | 51.2*
O=C(Nc1ccc(Br)cn1)c1ccc(Br)s1 | / | 14.6
COc1cc(CN2CCN(Cc3ccc4cc(F)ccc4n3)CC2CCO)cc(OC)c1 (stereo not drawn) | / | -28.8
Cc1ccc(S(=O)(=O)c2nc(S(C)(=O)=O)sc2N2CCCCCC2)cc1 | / | -22.8
COCCCNC(=S)NNC(=O)c1cc(Cl)c(O)c(Cl)c1 | -2.1 | 21.3
CC(=O)Nc1ccc(SCCCC(=O)c2ccccc2)cc1 | / | -2.9
COc1ccc(C(=O)N=C2SC3CS(=O)(=O)CC3N2c2ccccc2)cc1OC (stereo not drawn) | / | 52.3*
Cc1cc(C)c(-c2csc(NC(=O)/C=C/c3cccs3)n2)c(C)c1 | -3.6 | 52.9*
Cc1ccccc1NC(=O)CSc1nc2ccccc2c(=O)n1C | / | -0.7
